Reference: publication PMC12136788
Where a chain is given by its changes, count along the chain named. In all, about 24,000 sequences were measured (“enrichment r”: median about 0.99, highest 2% from about 3.7 on). This excerpt belongs to a sample that is enriched for the highest values.

T1: UNK ZnF1-3 (human, UniProt Q9C0B0 31-174)
T1 sequence: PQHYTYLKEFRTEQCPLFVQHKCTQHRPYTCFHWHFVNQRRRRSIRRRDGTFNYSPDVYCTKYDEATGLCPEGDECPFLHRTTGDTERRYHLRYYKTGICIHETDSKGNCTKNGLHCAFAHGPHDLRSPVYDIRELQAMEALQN

B1: chr14:92628060:92628061:+_ENSG00000165934_ENST00000298875|hu_hu|motif|central (ssRNA)
RNA: GGGAGUUCUACAGUCCGACGAUCUUGACAUCAUGUCCUUUAUACAAUGGCAUAUUGUUCAUAUAAAAGGUCUCUUAUCCGGUAAAAAUCUUGACAAAGGCAGCCUUCUAAUCCAAUGCGUCCAGUUUCCGUUCUGCGGACUGCCAACAGAGGAUUGAGCAUCA
B2: chr17:32333828:32333829:-_ENSMUSG00000024002_ENSMUST00000121285|mus_mus|FALSE|FALSE (ssRNA)
RNA: GGGAGUUCUACAGUCCGACGAUCUACAGUACAGCCACAGUCACACACUACCCACAGCGCAGUGGGAGCCGCCGCUCACUGAGGAGACGAUCACACCAUUUGGAGAUAAGCAGUGCCACUGUGUCUGAGGAGAAGAGAGUUAAACAACAGAGGAUUGAGCAUCA
B3: chr17:88387627:88387628:+_ENSMUSG00000005370_ENSMUST00000005503|mus_hu|motif|central (ssRNA)
RNA: GGGAGUUCUACAGUCCGACGAUCAAAAUCAUCUCCAAAAAAAGUCUUCGUAAUGCAAGGAUGGCGUGAUCCUUUAAGCUCGGAGAAGGGGGGGGUAUCUUCCGGCAACAGAAUUACUGGGCGACACAUAGGACCAUCACCCCCCAACAGAGGAUUGAGCAUCA
B4: chr8:26941818:26941819:-_ENSMUSG00000031575_ENSMUST00000166078|mus_mus|FALSE|FALSE (ssRNA)
RNA: GGGAGUUCUACAGUCCGACGAUCACUAGCAGACACAGCACUGCUUUGUUUCUGGUUGUCAUAAGCAGGACCAAUAUUACUAAGAUCCUGAUCCAAAAGUCCAAACUUGGGGUAAUCUUCUUCUGGGUCUUUGCUUCCUGGGUCCAACAGAGGAUUGAGCAUCA
B5: chr1:163117127:163117128:-_ENSG00000143248_ENST00000313961|hu_mus|hu_hu_hu_mus_False|58_98 (ssRNA)
RNA: GGGAGUUCUACAGUCCGACGAUCUGCUACAAAGGAUGGAGGAAAUAUCACAGGGCAACUUUUGGAAGCCUGACCAGAUUACUACUUGAUUAGCUCCUUAUAAAAUUCAGAGCGCACAAAGCGGGGCAGAGAAUCCUUCUCCAUCAACAGAGGAUUGAGCAUCA
B6: chr18:90710673:90710674:+_ENSMUSG00000024614_ENSMUST00000025515|mus_mus|motif|central (ssRNA)
RNA: GGGAGUUCUACAGUCCGACGAUCACCUAAUAAAAAUUCUGAAAUUAGCUAAAAUGAAGGCAUCAAAAUUAACAAAUGAUCGGUAGUAAACAUUAUCACAAAAUACCCACUCUUAGACACGACUGCAUUCUGAUGAAAGAUGCGCAACAGAGGAUUGAGCAUCA
B7: chr2:176857141:176857142:-_ENSG00000144320_ENST00000272748|hu_mus|motif|central (ssRNA)
RNA: GGGAGUUCUACAGUCCGACGAUCUUUUUGCAAUCUCUGAUUUUUUUCUCUAAAUUCUUCCAAUGCUUGAAUUUCCUUAUCGGUAUUUUCUAGAACUUCUACUGUUGAAGGUUUUGCCCUCCAUCGAGAAAAUAAUCCACCCAUCAACAGAGGAUUGAGCAUCA
B8: 47141246_47141366_1218_CDS_ENSMUSG00000038291_ENSMUST00000170416|mouse|control|control (ssRNA)
RNA: GGGAGUUCUACAGUCCGACGAUCUUCUUCCUCACGCAUGAGCUUCUCAUACAGGUCGCUGACGAGGAAGGAGGGGUAAUACCGCUCCCUCAGCACCUCGGACACAUCGGCUUGGAUUUUGCUGAACACCUCGAUGCCUCUGUUCAACAGAGGAUUGAGCAUCA
B9: chr17:26875717:26875718:-_ENSG00000109103_ENST00000335765|hu_mus|FALSE|FALSE (ssRNA)
RNA: GGGAGUUCUACAGUCCGACGAUCACGGAUCUUGAACCUGACGAAGUCAAUCUUGUAGAUAUUUUCCUCAGGGGAGCACAGGUAGUCACCCGUGAUCCGCUGCAGCCCCAGCACAUCCUCCGGCCCGAUGGGCUGCUUGCCCUGCAACAGAGGAUUGAGCAUCA
B10: 230825810_230827160_2020_CDS_ENSG00000135775_ENST00000366669|human|control|control (ssRNA)
RNA: GGGAGUUCUACAGUCCGACGAUCGUUUAAUACAUCUGACACGGUUUCAUAGUACUUAUGAGUGCUUUCACUGAGAGUGCCUUCUAGCCACUGCUGAAUUAUUGCUUGUUUGAGCUUAUCCUUGUGUCCGCUCUGAAGCUGGAACAACAGAGGAUUGAGCAUCA
B11: chr2:242098653:242098654:+_ENSG00000115685_ENST00000406106|hu_mus|FALSE|FALSE (ssRNA)
RNA: GGGAGUUCUACAGUCCGACGAUCAUCAUAGAGAUCCAGUUCUCGAAGACUCUGCAGUUCUUCCAGGUUUUCAAUGCAUUUAAUUAGGUUUUGACGAAGGCAGAGUGACUUCACUUUCUUUAGCACCUCCAAGCCUUCAAUCUUCAACAGAGGAUUGAGCAUCA
B12: chr15:85259290:85259291:-_ENSG00000140612_ENST00000559729|hu_mus|FALSE|FALSE (ssRNA)
RNA: GGGAGUUCUACAGUCCGACGAUCAUUUAGGACUUGGUAGUACAGCUGCCUCUUGUUCAUCCGCCGCACAUCGUCUAGAAAGUCUAGAGACAGCAUGGUGAGAUGGAGAGCGCGACAACUAGCAGCCAAGAGGGCGCGAUAGAACAACAGAGGAUUGAGCAUCA
B13: chr2:125083379:125083380:+_ENSMUSG00000027203_ENSMUST00000082122|mus_mus|FALSE|FALSE (ssRNA)
RNA: GGGAGUUCUACAGUCCGACGAUCUUAAAAAAAAUUACAAAUGAUACAGCAAUUAUGAUCAAAAACAGUUUUUGGAAGGCUAUAAUUUAAAUAAUACAACAACAACAAAAAAUCUAACUGUACCCUGGGUUUUACCAAGUCUGCCAACAGAGGAUUGAGCAUCA
B14: 5810229_5811228_1359_CDS_ENSG00000099219_ENST00000339450|human|control|control (ssRNA)
RNA: GGGAGUUCUACAGUCCGACGAUCAGUCUUAUGUUUGGGCUGCAAAAAUUUUUUGCCCAGGUACAAAACAACACCCAUUACCACCAUGUAGUUUAUGAUUGAGCCAAUACGAGAGGGGUAGGCAAUGACAAACAGGCCCAGCACCAACAGAGGAUUGAGCAUCA
B15: chr8:13019523:13019524:+_ENSMUSG00000031442_ENSMUST00000123811|mus_mus|FALSE|FALSE (ssRNA)
RNA: GGGAGUUCUACAGUCCGACGAUCUUAAAGUUUUGAGGCCAGAGUACCACAAAAAAUGGCCAUGGGGUUAAUCCCUGUUUAAAAAAAAUCAAAAACUUAUAAAAGACGAGAGUCCCUUGACCCCCCCUUAGGCUGUUGGUAGCACAACAGAGGAUUGAGCAUCA
B16: chr13:107772667:107772668:-_ENSMUSG00000021693_ENSMUST00000022204|mus_hu|motif|central (ssRNA)
RNA: GGGAGUUCUACAGUCCGACGAUCCAUUUCAUUAGGAGCUGAGUCAUCAAAGGCAUAAUCAAAACGAAAUGUUUGGUUUUCGGGGUACCUUGUUAAAUCUACUUUUUGUUUUGGUUCAUGUACCAUCACAACAUCUUUACUAGGCAACAGAGGAUUGAGCAUCA
B17: chrX:101157612:101157613:-_ENSMUSG00000056537_ENSMUST00000070705|mus_mus|motif|central (ssRNA)
RNA: GGGAGUUCUACAGUCCGACGAUCAAAUUAUCAGUAACAGGUUAGCAAUUCAUCUGGUACCGAAAUCAAAUGUUUAAGUCCGGAAAUGUUGUUUUUAAAAUAUUCUUUCCAUCCUGAAAGAGAAACUAGAGAAAAGGCAUGAUACAACAGAGGAUUGAGCAUCA
B18: chr8:90938390:90938391:+_ENSG00000164823_ENST00000451899|hu_hu|motif|central (ssRNA)
RNA: GGGAGUUCUACAGUCCGACGAUCAAGAAUAUGAAGUACCUGUCAAGGUUUCAACGAUAAAAAUAUUUUUUAAAAGACCCGGUUUGGUAAUAAAUUAGAUUUAUACAAUUGAUAAUUUCAAAAUAAAUAAAAUCUGAGUUGUAACAACAGAGGAUUGAGCAUCA
B19: chr8:90938390:90938391:+_ENSG00000164823_ENST00000451899|hu_hu|FALSE|FALSE (ssRNA)
RNA: B18 RNA with G80U, G81A
B20: chr2:125083379:125083380:+_ENSMUSG00000027203_ENSMUST00000082122|mus_mus|motif|central (ssRNA)
RNA: B13 RNA with U80G, A81G
B21: 2747543_2750058_4223_CDS_ENSG00000101596_ENST00000320876|human|control|control (ssRNA)
RNA: GGGAGUUCUACAGUCCGACGAUCUUGGUUUGAAGGCAUGAGCUUUAAAUUGCUAGCUUUUGUAAGACUUAUUUUAACAUGUUGUACCGGUGCUGGAUUAUCCCACUGAUCACAAAGUUGAACAAUAAUAGGGUUCUGUAAAUCCAACAGAGGAUUGAGCAUCA
B22: chr2:44571030:44571031:-_ENSG00000138078_ENST00000409411|hu_hu|FALSE|FALSE (ssRNA)
RNA: GGGAGUUCUACAGUCCGACGAUCUCUUAUCUUGGCAGCCACAUAUUUUUCAUCUGGAGCAACUCUGAUACAAUCAAUGAAGGGCUGGUCUAACUUAAGUUCCUCCAAAUUGAAUAAAACUUCAUAAUUAUCAUUGUCUGCUUCCAACAGAGGAUUGAGCAUCA

These binders were tested against T1, UNK ZnF1-3 (assay: nsRBNS (natural sequence RNA bind-n-seq); RBNS binding buffer (assumed for nsRBNS): 25 mM Tris pH 7.5, 150 mM KCl, 3 mM MgCl2, 0.01% Triton X-100, 500 ug/ml BSA, 20 U/ml SUPERase-In, 4 C; UNK is unkempt and MSI1 is Musashi-1; names of the RNAs are library labels; protein concentration not given here; high values mean tight binding).
Binder B1 has a binding signal of 0.899 enrichment R. In the case of B2, the binding signal is reported as 1.36 enrichment R. B3 showed a binding signal of 1.58 enrichment R. With B4 the binding signal was 0.761 enrichment R. With B5 the binding signal was 1.55 enrichment R. Binder B6 has a binding signal of 1.85 enrichment R. B7 gave a binding signal of 0.366 enrichment R. Binder B8 has a binding signal of 0.729 enrichment R. For B9, the binding signal was 0.51 enrichment R. For B10, the binding signal was 0.468 enrichment R. B11 showed a binding signal of 0.6 enrichment R. B12 was tested, and the binding signal was 0.618 enrichment R. B13 was tested, and the binding signal was 4.2 enrichment R. With B14 the binding signal was 1.77 enrichment R. In the case of B15, the binding signal is reported as 4.16 enrichment R. B16 was tested, and the binding signal was 1.02 enrichment R. Work on B17 yielded a binding signal of 1.32 enrichment R. B18 showed a binding signal of 6.04 enrichment R. For B19, the binding signal was 2.3 enrichment R. In the case of B20, the binding signal is reported as 4.51 enrichment R. B21 was tested, and the binding signal was 1.18 enrichment R. Binder B22 has a binding signal of 1 enrichment R.
